Source: PubChem BioAssay
Only some compounds are listed: those with a hit (about 21% of all), similar ones and a draw of the others.
Pf growth 48h = inhibits P. falciparum growth in the first generation, 48 h. P. falciparum luciferase growth in erythrocytes, 48 h. hit rate 5.9% among 310,000. AID 504832. Potency, µM (doses to about 28.7 µM), without a hit: top-dose activity change, negative = inhibition, usual class: inhibitors; also: potency is read from the fitted curve at half-maximal effect; % is scaled to controls: 0 for no effect and ±100 for the full control effect
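Read-out is firefly luciferase luminescence from an integrated reporter in P. falciparum, so falling signal marks reduced parasite growth. Infected erythrocytes were at 2% hematocrit and 0.1% parasitemia (final) in Albumax-supplemented RPMI 1640.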
Shiga toxin inh = Shiga toxin inhibition; hit rate 9.2% among 290,000; inhibition, % at 38.7 µM; Vero cells, Shiga toxin protein synthesis inhibition reporter; in the data active = inhibition mostly above about 28%, no sharp cut-off; inactive = mostly below about 43%; also: 0% is about no effect
Cycloheximide cs = counter-screen for Shiga toxin inhibitors: cycloheximide protein synthesis inhibition; cell reporter, cycloheximide protein synthesis inhibition counterscreen; hit rate 12% among 300,000; max response, %; AID 2314; in the data active = max response mostly above about 13%, no sharp cut-off; inactive = mostly below about 14%; also: read at 38.3 µM for the half of the compounds with a filed dose; 0% is about no effect
FBPA Giardia inh = inhibitors of Giardia lamblia fructose-1,6-bisphosphate aldolase | purified Giardia FBPA | Potency, µM (titrated, usually from 59.6 µM), without a hit: at the highest dose activity, negative = inhibition, usual class: inhibitors | hit rate 0.71% among 290,000; also: potency is read from the fitted curve at half-maximal effect; % is scaled to controls: 0 for no effect and ±100 for the full control effect; nearly all actives have a fitted effect of over 55% in size
Target sequence (A8B2U2 whole entry, looked up): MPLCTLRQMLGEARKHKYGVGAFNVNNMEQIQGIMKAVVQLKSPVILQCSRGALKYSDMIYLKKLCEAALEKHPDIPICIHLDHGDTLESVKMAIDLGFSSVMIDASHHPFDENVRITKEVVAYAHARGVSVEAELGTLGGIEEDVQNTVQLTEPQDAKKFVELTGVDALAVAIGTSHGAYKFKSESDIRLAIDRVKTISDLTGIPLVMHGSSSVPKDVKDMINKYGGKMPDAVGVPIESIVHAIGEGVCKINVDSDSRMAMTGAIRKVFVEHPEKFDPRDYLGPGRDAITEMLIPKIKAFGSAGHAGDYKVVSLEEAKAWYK
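Giardia FBPA (40 nM reagent) was preincubated 10 min at RT with compound (up to 57.5 uM final), then substrate plus GAPDH/TPI/NAD/arsenate coupling system with diaphorase/resazurin was added; resorufin fluorescence (525/598 nm) was read after 20 min.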
Pf growth 96h = P. falciparum growth inhibition at 96 hour, primary screen for plastid delayed-death inhibitors; P. falciparum luciferase reporter growth, 96 h; hit rate 6.9% among 320,000; Potency, µM (top dose mostly 28.7 µM), for the others: at the top dose activity change, negative = inhibition, actives largely listed as inhibitors; also: potency is read from the fitted curve at half-maximal effect; % is scaled to controls: 0 for no effect and ±100 for the full control effect
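Compounds incubated with erythrocytes infected by luciferase-expressing P. falciparum (2% hematocrit, 0.05% parasitemia final) for 96 hours, 37 C in 5% CO2. Growth inhibition scored as decreased luciferase luminescence.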
NS1 function inh = influenza NS1 inhibition; AID 2326; hit rate 0.4% among 270,000; Potency, µM (titrated, usually from 46.1 µM), for inactives: at the highest dose activity, positive = more growth; calls by dose curve; also: potency is read from the fitted curve at half-maximal effect; actives are rising curves; nearly all actives have a fitted effect of over 50% in size
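A cell-based growth assay was used: compounds that relieve NS1-induced slow growth of budding yeast raise OD600. Assay medium was yeast nitrogen base with ammonium sulphate and -URA supplement, pH 6.0, with 2% galactose.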
* hit, by the source's call; i = inactive; ? = inconclusive; nt = not tested or not shown; + = active, no number. Unless noted, calls follow the shape of the dose curve; as a rule, active = well fitted curve in the direction sought with a large enough effect; inconclusive = small, poorly fitted or top-dose-only effect, or another doubt; inactive = no such curve, though single readings can be large; an effect the other way counts as inactive or inconclusive.

SMILES	Pf growth 48h	Shiga toxin inh	Cycloheximide cs	FBPA Giardia inh	Pf growth 96h	NS1 function inh
C=C(C)C(O)/C=C/c1ccc(C(F)(F)F)cc1 (stereo not given)	nt	nt	nt	1%	nt	nt
CCCN(C(=O)CCNC(=O)c1ccc(Cl)cc1)c1c(N)n(Cc2ccccc2)c(=O)[nH]c1=O	-7%	nt	nt	nt	18%	nt
O=C(CNC(=O)c1ccccc1)OCC(=O)c1cccs1	14%	4	8	7%	49%	4%
Cc1cc(I)ccc1Nc1c(C(=O)NOCC2CC2)cc(F)c(F)c1F	nt	58*	17*	0%	nt	nt
O=C(CCN1C(=O)c2ccccc2C1=O)N1CCCCCC1	16%	32	13*	4%	?	1%
C/C(Cn1nnc([N+](=O)[O-])n1)=N\NC(=O)c1ccc(C)cc1	?	82*	43*	?	?	27%
CCCCCCn1ccc(=N)cc1	3.3µM*	-9	7	1%	0.47µM*	-20%
CC1=CC(C)(C)Nc2ccc(C)cc21	?	-9	-6	-29%	?	2%
COc1cccc(C(=O)Nc2cccc3ccccc23)c1	8%	19	12	-10%	0%	-6%
COc1ccc(CCn2c(C)ccc2C)cc1OC	5.2µM*	10	-3	-20%	8.3µM*	10%
CCNc1c([N+](=O)[O-])c(=O)n(CC)c2ccccc12	-1%	1	-3	5%	10%	2%
Clc1ccc(-n2nnc(-c3cccnc3Cl)n2)cc1Cl	370%	54*	35*	7%	91%	0%
CCOC(=O)NNC(=S)Nc1c(C)n(C)n(-c2ccccc2)c1=O	52%	-4	-1	-18%	48%	-3%
Cc1cccc(OCc2nnc(SCC(=O)N3CC(=O)Nc4ccccc43)o2)c1	?	-14	2	0%	0%	nt
O=C(COC(=O)COc1ccc(Br)cc1)Nc1ccc2c(c1)OCCO2	13%	nt	nt	nt	2%	nt
Cc1c(-c2ccco2)[n+](=O)c2c(n1[O-])CCC2	18%	2	4	18%	15µM*	8%
CCC1=C2CC[C@H]3C(=O)N(C)C(=O)[C@H]3[C@H]2[C@@]2(C)C(=NCC(=O)OC)OC(=O)N2C1=O	nt	nt	nt	9%	nt	nt
O=C(OCc1nc2ccccc2s1)c1ccccc1O	119%	58*	67*	0%	71%	nt
C=CCCC(=O)Nc1nc(C)c(-c2csc(Nc3ccc(Cl)cc3Cl)n2)s1	?	14	3	1%	8.3µM*	27%
CC1Oc2ccccc2C=C1/C=N/NC(=O)c1ccccc1O (stereo not given)	3.7µM*	+	43*	1%	?	-8%
CCCc1ccc(NC(=O)C2CCCN(c3cnccn3)C2)cc1 (stereo not given)	?	42	19	nt	?	-37%
CC1=C(C(=O)Nc2ccccc2)C(c2ccc[nH]2)n2ncnc2N1 (stereo not given)	9%	nt	nt	nt	6%	nt
O=C(c1cc2ccccc2oc1=O)N1CCN(c2ncccn2)CC1	nt	86*	34*	3%	-56%	-4%
Cc1ccccc1CN1C(=O)c2ccccc2Sc2ccc(C(=O)NCCN3CCOCC3)cc21	8.3µM*	9	-3	0%	?	-3%
O=C(CSc1nnc(Cc2ccccc2)o1)N1CCOCC1	11%	10	-2	3%	7%	0%
SMILES	Pf growth 48h	Shiga toxin inh	Cycloheximide cs	FBPA Giardia inh	Pf growth 96h	NS1 function inh
CC(C)(C)c1ccc(OCC(=O)Nc2ccncc2)c(Br)c1	27%	100*	31*	12%	?	-88%
Nc1c(N=Nc2ccccc2F)c(=O)[nH]n1-c1ccccc1	151%	63*	44*	-8%	384%	-18%
COc1cc(C(=O)NCC(=O)Nc2ccc(F)c(F)c2)ccc1OCC(=O)N1CCOCC1	2%	nt	nt	nt	19%	nt
Cc1ccsc1C(=O)Nc1nnc(-c2ccco2)o1	?	14	18*	5%	-11%	-36%
COc1ccc(NS(=O)(=O)c2cc(NC(=O)C3CC3)ccc2N2CCCCC2)cc1	-27%	2	-3	0%	10µM*	nt
O=C(N=Nc1c(O)n(Cc2ccccc2)c2ccccc12)c1ccncc1	12µM*	24	2	0%	13µM*	-1%
